Source: PubChem BioAssay (NCATS)
Results filed as inconclusive are left out. A number with no mark means an inactive call. The call rests on the fitted dose curve; in most records, active means well fitted curve in the direction sought with a large enough effect; inconclusive means small, poorly fitted or top-dose-only effect, or another doubt; inactive means no such curve, though single readings can be large; an effect the other way counts as inactive or inconclusive.

What follows are compounds tested against Aldehyde dehydrogenase, mitochondrial (Homo sapiens) (UniProt P05091) (assay: qHTS for Inhibitors of the Aldehyde Dehydrogenase Family (ALDH2) Primary screen (AID 2061308;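 further: plate controls were vehicle for no effect and reference inhibitor for full effect; nearly all actives have a fitted effect of over 55% in size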)). Conditions: ALDH2 enzyme inhibition qHTS, 1536-well; series mostly up to 56 µM; activity change, negative = inhibition: at the top concentration.

SMILES | activity change, negative = inhibition
Cn1cc(Br)c(C2N=C(Nc3nc4ccccc4o3)NC3=C2C(=O)CCC3)n1 (stereo not drawn) | -0.226%
C[C@]12CC[C@@H](O[C@@H]3O[C@H](CO)[C@@H](O)[C@H](O)[C@H]3O)C[C@@]1(O)CCC1C2CC[C@]2(C)[C@@H](C3=CC(=O)OC3)CC[C@]12O (stereo partly drawn) | 16.3% [at 28 µM]
O=C1CCCC2=C1C(c1[nH]ncc1Cl)N=C(Nc1nc3ccc(F)cc3o1)N2 (stereo not drawn) | -4.1%
CC(=O)OC1CC(O)C2(C)C(CC(OC(C)=O)C3(C)C2CCC2(C)C(c4ccoc4)C(=O)C4OC423)C1(C)C (stereo not drawn) | 5.98% [at 28 µM]
CCCCCOc1cc2c(cc1-c1cc(/C=C/C(=O)O)ccc1O)C(C)(C)CCC2(C)C | -4.73%
CO[C@@H]1[C@H](O)[C@@H](O[C@@H]2C[C@H]3CC[C@@H]4C(CC[C@]5(C)[C@@H](C6=CC(=O)OC6)CC[C@]45O)[C@@]3(C)[C@H](O)C2)O[C@H](C)[C@@H]1O[C@@H]1O[C@H](CO)[C@@H](O)[C@H](O)[C@H]1O (stereo partly drawn) | -1.47% [at 16.9 µM]
N#Cc1ccc(NC(=O)Nc2nnc(-c3ccncc3)s2)cc1C(F)(F)F | 0.915%
C[C@@H]1[C@H](O)[C@@H](C)/C=C/C=C/CC/C=C/C=C/C=C/C=C/[C@H](O[C@H]2O[C@@H](C)[C@H](O)[C@@H](N)[C@H]2O)C[C@@H]2O[C@](O)(C[C@@H](O)[C@H](O)CC[C@@H](O)C[C@@H](O)C[C@@H](O)CC(=O)O[C@H]1C)C[C@H](O)[C@H]2C(=O)O | -9.79% [at 28 µM]
CC1=C[C@H]2O[C@@H]3C[C@H]4OC(=O)/C=C/C=C/C(=O)OCC/C(C)=C/C(=O)OC[C@@]2(CC1)[C@]4(C)[C@]31CO1 | 1.11% [at 28 µM]
O=C(NCCN1CCC2(CC1)C(=O)NCN2c1cccc(F)c1)c1ccc2ccccc2c1 | -12.5%
CC1=CC2OC3[C@H](O)C[C@@](C)([C@]34CO4)[C@@]2(CO)[C@H](O)C1=O (stereo partly drawn) | 7.14%
COc1ccc(C23CCC(=O)C=C2N(C)CC3)cc1OC (stereo not drawn) | -2.38%
CO[C@@H]1C[C@H](O[C@H]2CC[C@@]3(C)C(CCC4C3CC[C@]3(C)[C@@H](C5=CC(=O)OC5)[C@@H](OC(C)=O)CC43O)C2)O[C@H](C)[C@@H]1O[C@H]1O[C@H](CO[C@@H]2O[C@H](CO)[C@@H](O)[C@H](O)[C@H]2O)[C@@H](O)[C@H](O)[C@H]1O (stereo partly drawn) | 0.55% [at 16.9 µM]
CC1=C(C(=O)Nc2nccs2)C(c2ccccc2Br)N=C(Nc2nc3ccccc3o2)N1 (stereo not drawn) | 3.15%
Cc1sc2c(c1C)C(c1ccc(Cl)cc1)=N[C@@H](CC(=O)Nc1ccc(O)cc1)c1nnc(C)n1-2 | 4.74% [at 16.9 µM]
COC1CC(OC2CCC3(C=O)C(CCC4C3CCC3(C)C(C5=CC(=O)OC5)CCC43O)C2)OC(C)C1OC1OC(CO)C(O)C(O)C1O (stereo not drawn) | -1.16% [at 16.9 µM]
CC12Cc3cn[nH]c3C=C1CCC1C2CCC2(C)C1CCC2(C)O (stereo not drawn) | -1.83%
Fc1cc(F)c2c(c1)C1C=CCC1C(c1cccnc1)N2 (stereo not drawn) | -10.2%
CC(C)=CCC[C@]1(C)C=Cc2c(O)c3c(c(CC=C(C)C)c2O1)O[C@]12C(=C[C@@H]4CC1C(C)(C)O[C@@]2(C/C=C(/C)C(=O)O)C4=O)C3=O | 0.174%
COC(=O)c1nc(-c2cccc3ccccc23)oc1OC | -23%
Cc1cc(-c2nnc3n2CCCCC3)c(C)n1-c1cccnc1 | -12.3%
C#CCO[C@H]1CN2CCC1CC2 | 5.97%
CC(=O)O[C@H]1C[C@]2(O)[C@@H]3CC[C@@H]4C[C@@H](O)CC[C@]4(C)[C@H]3CC[C@]2(C)[C@H]1c1ccc(=O)oc1 | 0.264%
Cc1cccc(NC(=O)N[C@H]2CN(C)c3ccccc3C(c3ccccc3)=N2)c1 | -2.12%

These compounds were tested against Retinaldehyde dehydrogenase 3 (Homo sapiens) (UniProt P47895) (assay: qHTS for Inhibitors of the Aldehyde Dehydrogenase Family (ALDH1A3) Primary screen (AID 2061315;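 further: plate controls were DMSO vehicle for no effect and reference inhibitor for full effect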)). Conditions: ALDH inhibition qHTS; series mostly up to 56 µM; activity change, negative = inhibition: at the top concentration.

SMILES | activity change, negative = inhibition
COc1cccc(CNc2ccc(S(=O)(=O)Nc3nccs3)cc2)c1OC | 6.31%
C/C=C1/CN2CC[C@]34C(=Nc5ccc(OC)cc53)C2C[C@@H]1C4(CO)C(=O)OC (stereo partly drawn) | 11.3%
C=C1[C@@H](O)[C@]2(O)OC[C@]34C2[C@]2(C)C(C[C@H]3OC(=O)[C@H](O)[C@@]14O)C(C)=CC(=O)[C@H]2O (stereo partly drawn) | 2.29% [at 28 µM]
CC[C@H]1C2CC3[C@@H]4N(C)c5ccccc5[C@]45C[C@@H]([C@H]2[C@H]5O)N3[C@@H]1O | -2.25%
N#Cc1ccc(NC(=O)Nc2nnc(-c3ccncc3)s2)cc1Br | -5.54%
Cc1[nH]c2ccccc2c1P(=S)(c1ccccc1)c1ccccc1 | 3.13%
CCOc1ccc(CCNC(=O)c2cc3sccc3n2CCN(C)C)cc1OCC | -1.86%
Cn1cc(Cl)c(C2N=C(Nc3nc4ccccc4o3)NC3=C2C(=O)CCC3)n1 (stereo not drawn) | -2.86%
Cc1cc(-c2nnc3n2CCCCC3)c(C)n1-c1ccc(C(C)(C)C)cc1 | 7.56%
CC(C)[C@H](NC(=O)c1nn(Cc2ccc(F)cc2)c2ccccc12)C(N)=O | 0.115%
Cc1ccc2nc(NC3=NC(c4[nH]ncc4Cl)C4=C(CCCC4=O)N3)oc2c1 (stereo not drawn) | -20.2%
CC(=O)OC[C@]12C[C@H](O)C(C)=C[C@H]1O[C@@H]1[C@H](O)[C@@H](O)[C@@]2(C)[C@]12CO2 | -8.13%
COc1ccc2c3c([nH]c2c1)C(C=C(C)C)N1C(=O)C2CCCN2C(=O)C1C3 (stereo not drawn) | -11.7%
O=C(Nc1nnc(-c2cccs2)o1)c1ccc(Cl)cc1 | 26.3%
C=C1[C@@H]2CC[C@@]3(C)[C@H](c4ccoc4)OC(=O)C[C@]13O[C@H]1CC(=O)C(C)(C)[C@H](C(OC(C)=O)C(=O)OC)[C@]12C (stereo partly drawn) | 8.25% [at 28 µM]
Cn1cc(Br)c(C2N=C(Nc3nc4ccccc4o3)NC3=C2C(=O)CCC3)n1 (stereo not drawn) | 13.1%
C[C@]12CC[C@@H](O[C@@H]3O[C@H](CO)[C@@H](O)[C@H](O)[C@H]3O)C[C@@]1(O)CCC1C2CC[C@]2(C)[C@@H](C3=CC(=O)OC3)CC[C@]12O (stereo partly drawn) | -26.5% [at 28 µM]
O=C1CCCC2=C1C(c1[nH]ncc1Cl)N=C(Nc1nc3ccc(F)cc3o1)N2 (stereo not drawn) | 0.447%
CC(=O)OC1CC(O)C2(C)C(CC(OC(C)=O)C3(C)C2CCC2(C)C(c4ccoc4)C(=O)C4OC423)C1(C)C (stereo not drawn) | 4.14% [at 28 µM]
CCCCCOc1cc2c(cc1-c1cc(/C=C/C(=O)O)ccc1O)C(C)(C)CCC2(C)C | 0.465%

SMILES | activity change, negative = inhibition
CO[C@@H]1[C@H](O)[C@@H](O[C@@H]2C[C@H]3CC[C@@H]4C(CC[C@]5(C)[C@@H](C6=CC(=O)OC6)CC[C@]45O)[C@@]3(C)[C@H](O)C2)O[C@H](C)[C@@H]1O[C@@H]1O[C@H](CO)[C@@H](O)[C@H](O)[C@H]1O (stereo partly drawn) | -17.6% [at 16.9 µM]
N#Cc1ccc(NC(=O)Nc2nnc(-c3ccncc3)s2)cc1C(F)(F)F | 5.73%
C[C@@H]1[C@H](O)[C@@H](C)/C=C/C=C/CC/C=C/C=C/C=C/C=C/[C@H](O[C@H]2O[C@@H](C)[C@H](O)[C@@H](N)[C@H]2O)C[C@@H]2O[C@](O)(C[C@@H](O)[C@H](O)CC[C@@H](O)C[C@@H](O)C[C@@H](O)CC(=O)O[C@H]1C)C[C@H](O)[C@H]2C(=O)O | -0.411% [at 28 µM]
CC1=C[C@H]2O[C@@H]3C[C@H]4OC(=O)/C=C/C=C/C(=O)OCC/C(C)=C/C(=O)OC[C@@]2(CC1)[C@]4(C)[C@]31CO1 | 2.5% [at 28 µM]
O=C(NCCN1CCC2(CC1)C(=O)NCN2c1cccc(F)c1)c1ccc2ccccc2c1 | -0.617%
CC1=CC2OC3[C@H](O)C[C@@](C)([C@]34CO4)[C@@]2(CO)[C@H](O)C1=O (stereo partly drawn) | 6.19%
COc1ccc(C23CCC(=O)C=C2N(C)CC3)cc1OC (stereo not drawn) | 0.0485%
CO[C@@H]1C[C@H](O[C@H]2CC[C@@]3(C)C(CCC4C3CC[C@]3(C)[C@@H](C5=CC(=O)OC5)[C@@H](OC(C)=O)CC43O)C2)O[C@H](C)[C@@H]1O[C@H]1O[C@H](CO[C@@H]2O[C@H](CO)[C@@H](O)[C@H](O)[C@H]2O)[C@@H](O)[C@H](O)[C@H]1O (stereo partly drawn) | -13.4% [at 16.9 µM]
CC1=C(C(=O)Nc2nccs2)C(c2ccccc2Br)N=C(Nc2nc3ccccc3o2)N1 (stereo not drawn) | 5.84%
Cc1sc2c(c1C)C(c1ccc(Cl)cc1)=N[C@@H](CC(=O)Nc1ccc(O)cc1)c1nnc(C)n1-2 | -14% [at 16.9 µM]
COC1CC(OC2CCC3(C=O)C(CCC4C3CCC3(C)C(C5=CC(=O)OC5)CCC43O)C2)OC(C)C1OC1OC(CO)C(O)C(O)C1O (stereo not drawn) | 11.7% [at 16.9 µM]
CC12Cc3cn[nH]c3C=C1CCC1C2CCC2(C)C1CCC2(C)O (stereo not drawn) | -10.2%
Fc1cc(F)c2c(c1)C1C=CCC1C(c1cccnc1)N2 (stereo not drawn) | 3.28%
CC(C)=CCC[C@]1(C)C=Cc2c(O)c3c(c(CC=C(C)C)c2O1)O[C@]12C(=C[C@@H]4CC1C(C)(C)O[C@@]2(C/C=C(/C)C(=O)O)C4=O)C3=O | -0.89%
COC(=O)c1nc(-c2cccc3ccccc23)oc1OC | -15.6%
Cc1cc(-c2nnc3n2CCCCC3)c(C)n1-c1cccnc1 | 1.96%
C#CCO[C@H]1CN2CCC1CC2 | 1.42%
CC(=O)O[C@H]1C[C@]2(O)[C@@H]3CC[C@@H]4C[C@@H](O)CC[C@]4(C)[C@H]3CC[C@]2(C)[C@H]1c1ccc(=O)oc1 | 0%
Cc1cccc(NC(=O)N[C@H]2CN(C)c3ccccc3C(c3ccccc3)=N2)c1 | 5.18%
